High-throughput results: PubChem, National Center for Advancing Translational Sciences (NCATS)
Pf growth 96h = P. falciparum growth inhibition at 96 hour, primary screen for plastid delayed-death inhibitors; P. falciparum luciferase reporter growth, 96 h; Potency, µM (series often up to 28.7 µM), for the others: top-dose activity change, negative = inhibition, hits mostly inhibitors; 320,000 compounds, 6.9% hits; note: potency is the fitted concentration of half-maximal effect
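Readout is luminescence from an integrated firefly luciferase in P. falciparum. Red cells, 2% hematocrit and 0.05% parasitemia final, were cultured with compound through two parasite generations (96 hours) at 37 C, 5% CO2.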
Pf growth 48h = inhibits P. falciparum growth in the first generation, 48 h | P. falciparum luciferase growth in erythrocytes, 48 h | Potency, µM (series often up to 28.7 µM), for the others: at the top dose activity change, negative = inhibition, most hits filed as inhibitors | 310,000 compounds, 5.9% hits; note: potency is the fitted concentration of half-maximal effect
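First compound was added to culture medium, then infected red cells at 0.1% parasitemia and 2% hematocrit (final). After incubation at 37 C under 5% CO2, luciferase detection reagent was dispensed and light output recorded.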
HCV inhibitor = HCV inhibition; Potency, µM (titrated, usually from 41.8 µM), for the others: top-dose activity change, negative = inhibition, usual class: inhibitors; 340,000 compounds, 3.4% hits; Huh7.5.1 HCVcc-Cre infection, luciferase reporter, 44 h; note: potency is the fitted concentration of half-maximal effect
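Luciferase read-out (15 sec integration) after a 15 min room-temperature substrate step quantifies HCVcc-Cre infection. Cells, 1,000 per well, had compound added 4 h post-plating, then virus at ~0.5 moi, and were cultured 44 h.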
MARV entry inh = inhibitors of Marburg virus binding or cell entry; AID 540276; 300,000 compounds, 1.8% hits; Marburg virus pseudotyped entry inhibition, cell reporter; Potency, µM (top dose mostly 37.8 µM), without a hit: at the top dose activity change, negative = inhibition, usual class: inhibitors; calls by dose curve; tested in HEK293 cells; note: potency is the fitted concentration of half-maximal effect
HCMV antiviral = human cytomegalovirus inhibition | 410,000 compounds, 4.5% hits | AID 1259415 | HFF cells, HCMV-luciferase reporter, 72 h; stronger effect = lower value | activity change, negative = inhibition, % at 57.5 µM; in the data active = activity change below about -60%; inconclusive = no clear call, values can overlap the other calls; inactive = above about -39%
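HFF cells seeded 16 h at 37C, treated with compounds, infected with luciferase-reporter HCMV at MOI 1 PFU/cell; luciferase read at 72 h post infection, normalized to buffer-only and Salinomycin controls.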
LASV entry inh = inhibitors of Lassa virus binding or cell entry; 300,000 compounds, 1.2% hits; Lassa virus pseudotype entry inhibition, cell reporter; Potency, µM (titrated, usually from 37.9 µM), without a hit: at the highest dose activity change, negative = inhibition, hits mostly inhibitors; AID 540256; calls by dose curve; tested in HEK293 cells; note: potency is the fitted concentration of half-maximal effect; nearly all actives have a fitted effect of over 50% in size
Starred values were filed as active, the others as inactive; [ ] = another dose, or the depositor's remark. Compounds with a hit are over-represented: about 14% of the library has one in this group of screens. Unless noted, calls come from the whole dose curve; as a rule, active = well fitted inhibition curve with a large enough effect; inconclusive = small, poorly fitted or top-dose-only effect, or another doubt; inactive = no such curve, though single readings can be large or run the other way. % is set by controls: 0 for no effect and ±100 for the full control effect.

For CCN(CC)C(=O)c1oc2ccc(S(=O)(=O)N3CC(C)CC(C)C3)cc2c1C (stereo unspecified) the results were Pf growth 96h 45.4%, Pf growth 48h inconclusive, HCV inhibitor 3.55µM*, MARV entry inh inconclusive, HCMV antiviral -87.9* and LASV entry inh inconclusive.
Screening CCCn1c2c(c(O)c(C(=O)NC)c1=O)CCCC2 returned Pf growth 96h inconclusive, Pf growth 48h -25.2%, HCV inhibitor inconclusive, MARV entry inh 0.0%, HCMV antiviral -32.6 and LASV entry inh 6.1%.
Screening CC(C)CC1NC(=O)c2cc(Cl)ccc2-n2c1nc1cc(F)ccc1c2=O (stereo unspecified) returned HCV inhibitor 18.9% and HCMV antiviral -12.8.
Cc1ccccc1S(=O)(=O)c1c(C)cc(C)n(C(C)C)c1=O was read as Pf growth 96h inconclusive, Pf growth 48h -20.9%, HCV inhibitor -21.5%, MARV entry inh -8.8%, HCMV antiviral 55.8 and LASV entry inh 4.3%.
For Cc1ccc(C(=O)Nc2ccccc2[N+](=O)[O-])cc1S(=O)(=O)N1CCOCC1 the results were Pf growth 96h -7.2%, Pf growth 48h -29.4%, HCV inhibitor -24.4%, MARV entry inh -0.9%[46.1 µM], HCMV antiviral -7.5 and LASV entry inh 0.9%.
COc1ccc(CNC(=O)C2CCN(C(=O)c3ccc(F)cc3)CC2)cc1OC was read as Pf growth 96h 13.2%, Pf growth 48h inconclusive, HCV inhibitor 2.9% and HCMV antiviral -22.9.
`Cc1ccc(C2c3c(oc4ccc(Cl)cc4c3=O)C(=O)N2CCCN2CCOCC2)o1` (stereo unspecified) gave Pf growth 96h inconclusive, Pf growth 48h inconclusive and HCV inhibitor 2.2%.
COc1ccc2nc(-c3ccccc3)[nH]c2c1 was read as Pf growth 96h 11.7µM*, Pf growth 48h 52.6%, HCV inhibitor -25.1%, MARV entry inh inconclusive, HCMV antiviral 99.9 and LASV entry inh inconclusive.
For Cc1ccc(Cn2c(SCC(C)C)nc3c2c(=O)n(C)c(=O)n3C)cc1 the results were Pf growth 48h 3.7µM*, HCV inhibitor inconclusive, MARV entry inh 0.0%, HCMV antiviral 13.1 and LASV entry inh inconclusive.
`CCc1cccc2c(C(=O)COC(=O)c3ccc([N+](=O)[O-])s3)c[nH]c12` gave Pf growth 96h inconclusive, Pf growth 48h inconclusive, HCV inhibitor 28.2µM*, MARV entry inh 2.8%, HCMV antiviral 61.0 and LASV entry inh -11.6%.
`COc1ccc(-c2nc(-c3ccccc3)nc(N3CCN(C)CC3)c2C#N)cc1` gave Pf growth 96h 13.1µM*, Pf growth 48h inconclusive, HCV inhibitor inconclusive, MARV entry inh inconclusive, HCMV antiviral -30.1 and LASV entry inh -29.4%.
COc1ccc(CCNc2cc(C)nc3c(-c4ccccc4)c(C)nn23)cc1OC was read as Pf growth 96h inconclusive, Pf growth 48h inconclusive, HCV inhibitor 11.2µM*, MARV entry inh -35.9%, HCMV antiviral -18.5 and LASV entry inh 0.6%.
Screening O=C(OCCNc1ccc(C(F)(F)F)cc1[N+](=O)[O-])c1cc2ccccc2oc1=O returned Pf growth 96h 1.0%, Pf growth 48h 53.1%, HCV inhibitor -1.4%, MARV entry inh 13.8%[46.1 µM], HCMV antiviral 8.1 and LASV entry inh 4.0%[46.1 µM].
Screening O=C(NCCc1ccc(Cl)cc1)c1cc(S(=O)(=O)N2CCCC2)ccc1F returned HCMV antiviral -24.8.
For CC(C)Cn1c(N)c(C(=O)COC(=O)Cc2cccs2)c(=O)n(C)c1=O the results were Pf growth 96h 31.5%, Pf growth 48h 16.8%, HCV inhibitor 2.9%, MARV entry inh -20.3%, HCMV antiviral -7.6 and LASV entry inh -25.2%.
O=C(COC(=O)c1ccc([N+](=O)[O-])o1)NCc1ccc2c(c1)OCO2 was read as HCV inhibitor 2.0% and HCMV antiviral -83.1*.
`CCNc1ccc(S(=O)(=O)N(C)C)cc1NCC(=O)Nc1ccc(F)c(Cl)c1` gave Pf growth 96h inconclusive, Pf growth 48h inconclusive, HCV inhibitor inconclusive, MARV entry inh inconclusive, HCMV antiviral -75.3* and LASV entry inh inconclusive.
`COc1ccc(OC)c(/C=N/NC(=O)CNC(=O)c2ccc(S(=O)(=O)N3CCCC3)cc2)c1` gave Pf growth 96h 4.15µM*, Pf growth 48h 26.6%, HCV inhibitor 12.8%, MARV entry inh 9.7%[46.1 µM], HCMV antiviral 86.2 and LASV entry inh inconclusive.
